GRIN3A LBD mod: binders of NR3A ligand-binding domain, primary screen, biophysical, differential scanning fluorimetry, uHTS | NR3A LBD differential scanning fluorimetry, Tm shift; 0% = protein alone, 100% = glycine-bound protein | Tm shift relative to glycine control, % at 25 µM | 340,000 compounds, 2.5% hits | AID 1259313, 2017;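 active means melting temperature shift of at least 10% of the positive control shift, at one fixed dose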
dFosB act-1: activators of delta FosB homodimer, primary screen, biochemical, fluorescence polarization, TAMRA-CDK5 oligo, single point | Protein FosB (Mus musculus), P13346 | purified delta FosB; percent of positive-control signal above neutral wells | activation, % at 25 µM | 340,000 compounds, 0.99% hits | AID 493131, 2011;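 active means mean activation above about 17%, with every replicate also reaching it, limit read from the data, passing the limit was not always enough; inconclusive means only one of the two conditions met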
Target sequence (P13346 whole entry, looked up): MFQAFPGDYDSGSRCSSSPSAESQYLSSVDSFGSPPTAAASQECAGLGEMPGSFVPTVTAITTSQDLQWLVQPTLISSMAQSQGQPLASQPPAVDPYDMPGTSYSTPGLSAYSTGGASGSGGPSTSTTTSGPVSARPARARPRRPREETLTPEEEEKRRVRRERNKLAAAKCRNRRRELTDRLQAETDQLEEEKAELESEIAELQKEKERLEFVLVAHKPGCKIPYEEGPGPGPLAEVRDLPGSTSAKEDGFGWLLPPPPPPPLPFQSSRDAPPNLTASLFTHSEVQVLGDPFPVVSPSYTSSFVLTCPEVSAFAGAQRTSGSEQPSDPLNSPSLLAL
NALP1 inh: NALP1 inflammasome inhibitors in reconstituted yeast, colorimetric, S. cerevisiae, triplicate retest; AID 2071, 2009; 280,000 compounds, 0.61% hits; inhibition, % at 10 µM; S. cerevisiae NALP1/ASC/caspase-1 growth, X-gal OD620, 72 h; in the data active means inhibition mostly above about 24%, no sharp cut-off; inactive means mostly below about 32%
CR mimetic SO: reduction of superoxide in aged yeast, primary screen, HTS; S. cerevisiae aged cells, superoxide DHE fluorescence; active compounds read low; superoxide response (% of plate mean), % at 10 µM; 330,000 compounds, 0.18% hits; AID 2690, 2010;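 active means superoxide response under a set limit, about three screen SD below normal, cut at about 65% in these data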;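 further: yeast aged for seven days with compound at 30 °C before DHE staining; 100% = average MFI of all compound-treated wells on the plate with controls excluded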
UBC13 polyUb: UBC13 polyubiquitin chain formation inhibitors, primary screen, biochemical, TR-FRET, uHTS; Ubiquitin-conjugating enzyme E2 N (Homo sapiens), P61088; 330,000 compounds, 0.47% hits; inhibition, % at 20 µM; AID 485273, 2010; in the data active means inhibition above about 45%, passing the limit was not always enough; inconclusive means no clear call, values can overlap the other calls
Target sequence (P61088 whole entry, looked up): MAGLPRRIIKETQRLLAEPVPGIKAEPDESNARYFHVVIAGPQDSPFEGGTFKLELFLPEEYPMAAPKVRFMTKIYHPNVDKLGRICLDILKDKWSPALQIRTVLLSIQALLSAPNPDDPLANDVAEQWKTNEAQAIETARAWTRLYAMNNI
dFosB act-2: activators of mouse delta FosB DNA binding, confirmation, biochemical, fluorescence polarization, TAMRA-CDK5 oligo, cherry-picked samples | shares compounds with dFosB act-1 | purified delta FosB; normalised: neutral wells 0, positive control 100 | activation, % at 24.9 µM | 2,400 tested, under 10 active | AID 588690, 2011;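 active means highest replicate activation at or above 34% and every replicate reaching that threshold; inconclusive means meets only one of the two criteria; inactive means meets neither criterion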;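 further: higher polarization means more probe DNA bound by delta FosB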
* = called active by the depositor; ? = inconclusive; · = no result given. Shown are actives, neighbours in structure and some others; about 4.3% of the full set was active somewhere.

SMILES	GRIN3A LBD mod	dFosB act-1	NALP1 inh	CR mimetic SO	UBC13 polyUb	dFosB act-2
C#CCOCCOCCOCCNc1nc(N2CCOCC2)nc(N2CCN(C(=O)[C@H]([C@@H](C)CC)n3cc(CCCN=C(N)N)nn3)CC2)n1	-2	0	25	108	15	·
COc1ccc(NC(=O)Nc2ccccc2F)cc1	6	-6	-9	90	-1	·
CC(=O)Nc1ccc(NC(=O)CSc2nc3c([nH]c4ccccc43)c(=O)n2-c2ccccc2F)cc1	-2	22*	15	100	2	1
COc1ccc(-c2cc(=O)oc3c(C)c(OCC(=O)Nc4cccnc4)ccc23)cc1	-1	41*	-7	112	13	-6
Cc1cccc(C(=O)OCC(=O)c2ccc3c(c2)NC(=O)CO3)c1	1	-9	·	95	0	·
Cc1cc(C)cc(OCC(=O)NN2C(=O)c3ccccc3C2=O)c1	0	0	33	104	-9	·
Cc1ccccc1N=Nc1c(C)[nH]n(C(N)=S)c1=O	-5	-3	25	85	-27	·
CCOc1ccc2nc(N(CCN(C)C)C(=O)/C=C/c3cccs3)sc2c1	2	32*	31	92	20	6
COc1ccc(-c2cc(C(=O)Nc3ccccc3N3CCOCC3)c3ccccc3n2)cc1OC	-2	27*	-13	117	-10	-1
CCOc1cc2[nH]c(=O)n(CCc3ccc(OC)c(OC)c3)c(=O)c2cc1OCC	3	25*	4	95	-1	-13
C#CCOCCOCCOCCNc1nc(N2CCOCC2)nc(N2CCN(C(=O)CCCCCCCCCCNC(=O)[C@H](CO)n3cc(CCCSC)nn3)CC2)n1	2	-20	·	92	2	·
C#CCn1c(=NC(=O)c2ccc(S(=O)(=O)N3CCCc4ccccc43)cc2)sc2cc(S(N)(=O)=O)ccc21	19*	59*	31	93	-17	2
CC(C)(C)NC(=O)C(c1ccc(O)cc1)N(C(=O)CCC(=O)Nc1ccccn1)c1ccc(F)cc1 (configuration not stated)	-1	-13	10	106	8	·
COC(=O)c1ccc(OCC(=O)Nc2ccsc2C(=O)OC)cc1	1	36*	2	99	-3	2
COc1nc(Nc2cccc([N+](=O)[O-])c2)nc(OC)n1	-3	106*	3	107	8	3
O=C(Nc1ccccc1N1CCCCC1)c1ccc([N+](=O)[O-])o1	4	-17	·	·	-3	·
O=C(COC(=O)c1cc(Br)ccc1O)c1ccc(F)cc1	0	3	·	112	11	·
COc1ccc(OC)c(NC(=O)CSc2nc(=O)n(CCN3CCOCC3)c3c2CCCC3)c1	-2	-5	·	108	2	·
COc1ccc(NC(=O)COC(=O)c2cc3c(s2)CCC3)cc1	0	-1	·	100	1	·
Fc1ccc(-c2noc(-c3ccc4c(c3)CCO4)n2)cc1	-4	28*	20	98	-4	3
COCCN(C(=O)COc1ccccc1)c1nnc(-c2cccnc2)s1	-1	32*	-28	100	-5	7
Cc1ccc(OCCn2c(C)c(/C=N/n3cnnc3)c3ccccc32)cc1	1	31*	1	107	-2	5
O=C(Nc1cccc(-c2cn3cccnc3n2)c1)c1ccc(Br)o1	3	19*	18	104	9	7
Cc1onc(-c2c(F)cccc2Cl)c1C(=O)Nc1ccc(S(=O)(=O)N2CCOCC2)cc1	1	-10	·	82	7	·
O=C(COc1ccc(Cl)cc1Cl)Nc1cccc(-c2ccc(N3CCOCC3)nn2)c1	-1	12	·	·	-4	·
SMILES	GRIN3A LBD mod	dFosB act-1	NALP1 inh	CR mimetic SO	UBC13 polyUb	dFosB act-2
CCOc1ccc(CCN2C(=S)N([C@@H](CC(C)C)CN3CCCC3CN3C(=S)NC[C@@H]3Cc3ccc(O)cc3)C[C@@H]2Cc2ccccc2)cc1 (some centres not stated)	31*	65*	·	·	·	4
COc1cc(OC)c(-c2nc(-c3ccncc3)no2)cc1OC	-3	21*	9	108	-3	6
CCOC(=O)c1sc(NC(=O)CCCCCN2C(=O)c3cccc4cccc(c34)C2=O)nc1C	4	2	-2	·	·	·
CCOc1ccc2nc(N(CCN(C)C)C(=O)c3cc4ccccc4cc3OC)sc2c1	2	48*	31	111	19	8
O=S(=O)(NCCc1c[nH]c2ccccc12)c1ccccc1	-10	-5	-8	86	2	·
O=C(N/N=C/c1cccnc1)c1cc2c(ccc3ccccc32)o1	-4	32*	29	106	-6	-2
CCOc1cc2[nH]c(=S)n(Cc3ccc(C(=O)NCCCN(CC)CC)cc3)c(=O)c2cc1OCC	1	30*	-4	96	25	5
CCOc1ccc2nc(N(CCCN(C)C)C(=O)c3ccc4c(c3)CCCC4)sc2c1	1	26*	30	94	42	5
CC(=O)NC(=O)c1ccc(-c2ccc(Cl)cc2)o1	-1	26*	24	117	-1	1
O=C(CNC(=O)c1cccs1)c1ccc(Br)cc1	1	-9	22	92	9	·
C#CCOCCOCCOCCNc1nc(N2CCN(C(=O)[C@H](C)n3cc(CCCN=C(N)N)nn3)CC2)nc(N2CCN(C(=O)[C@H](CCCCN)n3cc(CCCC)nn3)CC2)n1	·	·	14	·	·	·
COc1ccc(/C=C(/Sc2nnc(-c3ccc(Cl)cc3)o2)C(=O)O)cc1	6	36*	-4	114	-18	5
O=c1c(Cl)c(O)c2cccc3c4ccccc4n1c23	-8	-3	22	144	5	·
Cc1ccc(C)c2c1[nH]c1ccc([N+](=O)[O-])cc12	35*	21*	13	100	1	0
CN(C)CCCNc1cc(-c2ccccc2)nc2cc(-c3cccc(F)c3)nn12	-1	56*	26*	77	42	2
COc1cc(-c2cc(C(=O)Nc3cc(S(=O)(=O)N4CCOCC4)ccc3C)c3ccccc3n2)cc(OC)c1OC	5	44*	·	·	13	2
